# Bioassay records: PubChem BioAssay, National Center for Advancing Translational Sciences (NCATS)
# VDR inh = blocks the human vitamin D receptor. Potency, µM, for the others: max response, negative = inhibition, usual class: inhibitors. VDR-SRC2-3 peptide fluorescence polarization, 2 h. 400,000 compounds, 0.93% hits. AID 504847; note: % is set by controls: 0 for no effect and ±100 for the full control effect
#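 Inhibition of the VDR/SRC2-3 peptide interaction is quantified by fluorescence polarization. Compounds (23 nl, pintool) incubate with the reagents for 2 hours at ambient room temperature.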
# Pin1 inh = human Pin1 inhibition. Q13526. Potency, µM (series often up to 115 µM), without a hit: top-dose activity, negative = inhibition, most hits filed as inhibitors. Pin1 FP peptide displacement, HiFluor488, 10 min. 390,000 compounds, 0.009% hits; active = well fitted inhibition curve with a large enough effect in the polarisation, with a control signal flat, not every such curve was filed as active; inconclusive = small, poorly fitted or top-dose-only effect, or effect the other way, or a change in a side signal; inactive = no such curve, though single readings can be large or run the other way; the % refers to the polarisation; note: % is set by controls: 0 for no effect and ±100 for the full control effect
# Target sequence (Q13526 whole entry, looked up): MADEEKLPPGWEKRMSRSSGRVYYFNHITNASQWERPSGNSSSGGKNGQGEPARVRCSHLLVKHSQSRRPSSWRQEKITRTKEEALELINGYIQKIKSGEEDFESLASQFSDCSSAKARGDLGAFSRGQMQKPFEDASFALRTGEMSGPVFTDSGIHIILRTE
# Tb PFK inh = inhibitors of T. brucei phosphofructokinase; Potency, µM (top dose mostly 57.5 µM), for the others: at the highest dose activity, negative = inhibition, most hits filed as inhibitors; 330,000 compounds, 0.17% hits; T. brucei PFK, ADP-Glo luminescence; O15648;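 note: 0% = uninhibited 1x PFK enzyme wells and -100% = no-enzyme wells; nearly all actives have a fitted effect of over 60% in size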
# Target sequence (O15648 whole entry, looked up): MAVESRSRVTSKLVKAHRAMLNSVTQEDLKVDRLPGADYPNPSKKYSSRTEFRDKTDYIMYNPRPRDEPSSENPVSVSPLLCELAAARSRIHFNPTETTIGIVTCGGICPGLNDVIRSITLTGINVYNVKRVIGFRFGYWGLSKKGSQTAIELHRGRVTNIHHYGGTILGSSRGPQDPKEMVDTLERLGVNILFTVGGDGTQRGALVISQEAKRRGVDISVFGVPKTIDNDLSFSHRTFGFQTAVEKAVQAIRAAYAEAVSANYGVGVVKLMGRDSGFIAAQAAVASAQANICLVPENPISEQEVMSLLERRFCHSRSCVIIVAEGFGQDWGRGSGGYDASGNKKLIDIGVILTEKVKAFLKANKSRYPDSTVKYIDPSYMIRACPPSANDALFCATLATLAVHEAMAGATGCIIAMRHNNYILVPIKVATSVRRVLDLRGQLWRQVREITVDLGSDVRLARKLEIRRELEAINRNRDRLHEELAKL
#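 Luminescent ADP detection (ADP-Glo, two-step: ATP depletion then ADP-to-ATP conversion for luciferase) reported PFK activity after 45 min room-temperature reaction of 1.25 nM enzyme with 0.5 mM F6P and 0.1 mM ATP at pH 8.0.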
# S-ASM inh = human S-ASM enzyme inhibition; Potency, µM (top dose mostly 57.5 µM), without a hit: at the highest dose activity change, negative = inhibition, most hits filed as inhibitors; P17405; 340,000 compounds, 0.006% hits; placental ASM, HMU-PC fluorogenic substrate, 60 min
#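 Steps: dispense placental human ASM, pin compound, wait 10 min at room temperature, add HMU-PC0 substrate at 9 uM final, incubate 60 min at 37 °C, add stop solution raising pH to 10, read fluorescence.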
# PLK1 PBD block = inhibitors of human PLK1 polo-box domain binding; P53350; Plk1 PBD binding of FITC phosphopeptide, fluorescence polarization; Potency, µM, for inactives: max response, negative = inhibition, hits mostly inhibitors; 360,000 compounds, 2.8% hits; note: series mostly up to about 57 µM; % is set by controls: 0 for no effect and ±100 for the full control effect; nearly all actives have a fitted effect of over 65% in size
# TDP1 inh = TDP1 (human) enzyme inhibition; Q9NUW8; recombinant TDP1, AlphaScreen DNA substrate cleavage; Potency, µM (highest dose often 130 µM), for inactives: top-dose activity change, negative = inhibition, actives largely listed as inhibitors; 350,000 compounds, 0.28% hits; AID 485290; note: % is set by controls: 0 for no effect and ±100 for the full control effect; nearly all actives have a fitted effect of over 40% in size
#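 Compounds were preincubated with Tdp1 (1 nM final) for 15 min at room temperature before substrate (15 nM final) started a 5 min reaction; beads (10 ug/ml final) were then added for 10 min before AlphaScreen detection.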
# Numbers without * were called inactive; i = inactive; ? = inconclusive; nt = no result shown; ! = not confirmed by another sample; [ ] = dose if it differs, or a comment. Sampled rows, rich in hits. Any-hit rate of the full collection: about 3.1%. Unless noted, calls come from the whole dose curve; as a rule, active = well fitted curve in the direction sought with a large enough effect; inconclusive = small, poorly fitted or top-dose-only effect, or another doubt; inactive = no such curve, though single readings can be large; an effect the other way counts as inactive or inconclusive. Potency is the fitted concentration of half-maximal effect.
SMILES,VDR inh,Pin1 inh,Tb PFK inh,S-ASM inh,PLK1 PBD block,TDP1 inh
O=C(Nc1cccnc1Cl)c1cc(-c2ccc(O)cc2)on1,-9%,21%,-18%,0%,2%,50µM*
COc1cccc(Oc2cn[nH]c2-c2ccc(OCC(=O)NN)cc2O)c1,-21%,-5%,2%,-2%,38µM*,nt
Cc1cnc(CNc2ncncc2-c2ccccc2CN(C)C)cn1,-10%,nt,nt,nt,nt,28µM*
CC(C)(C)OC(=O)N1CCC(c2c(C(=O)NCCCN3CCc4ccccc4C3)cnn2-c2ccccc2)CC1,-2%,-4%,nt,nt,nt,4%
COC(=O)c1cc(C(=O)Nc2nnc(CC(C)(C)C)s2)cc([N+](=O)[O-])c1,-15%,1%,1%,-13%,19µM*,1%
CC(C)N(C)CCOC(=O)c1ccccc1Br,?,-16%,-1%,1%,24µM*,0%
CCOC(=O)C1CCCN(C(=O)c2ccc(CS(=O)(=O)c3ccc(C)cc3)o2)C1 (stereo unspecified),-3%,-3%,-3%,0%,-27%,-14%
O=C1c2ccccc2C(=O)N1c1ccncc1,nt,3%,nt,nt,nt,5%
Cc1ccc(S(=O)(=O)c2nc(-c3ccc(F)cc3)oc2N2CCOCC2)cc1,4%,1%,0%,-4%,-6%,7%
COc1cccc(C2c3c(ncn(-c4ccc(C#N)cc4)c3=N)Oc3ccc4ccccc4c32)c1 (stereo unspecified),nt,38%,nt,nt,nt,0%
Cc1cccc(N/N=C/c2ccc(O)c(O)c2O)c1,?,-10%,-25%,-1%,12µM*,10%
COc1ccccc1N1CCN(C(=O)c2ccc(C(C)(C)C)cc2)CC1,?,-19%,-9%,-13%,2.7µM*,2%
CC(C)NS(=O)(=O)c1ccc2[nH]c3nc(SCC(=O)Nc4ccc(F)c(F)c4)nnc3c2c1,12%,41%,nt,nt,nt,nt
COc1ccccc1-c1ccc(C(=O)O)o1,?,-3%,8%,6%,-11%,?
CCN(CC)c1nn2c(=O)c(C(=O)NCc3cccc(OC)c3OC)cnc2s1,15%,-8%,nt,nt,nt,2%
COc1cc(CNCCNC(=O)c2nonc2N)ccc1OCc1ccc(Cl)nc1,-30%,0%,-1%,2%,30µM*,0%
O=C(CSc1nc(-c2ccccc2)c(-c2ccccc2)[nH]1)NCc1ccco1,?,17%,7%,-2%,21µM*,7%
COc1ccc(SCC(c2ccccc2)N2CCN(CC(C)C)CCC2=O)cc1 (stereo unspecified),?,2%,nt,nt,nt,10%
O=C(COC(=O)c1ccncc1)Nc1cccc(Cl)c1,-19%,?,-9%,2%,21µM*,3%
Cc1cc(C)c(OCC(O)CNC(C)(C)C)c(C)c1 (stereo unspecified),-23%,-2%,1%,1%,24µM*,1%
C/C=C1\COC(C(=O)NC)(C(F)(F)F)C=C1C=C1CCCCC1 (stereo unspecified),?,1%,nt,nt,nt,2%
CCC(Oc1ccccc1)C(=O)Nc1cc(-c2ccccc2OC)nn1-c1ccccc1 (stereo unspecified),0%,15%,nt,nt,nt,3%
Cc1cc(C)c2c(NC(=O)c3ccccc3Cl)c(C(=O)NCc3ccc(Cl)cc3)sc2n1,-7%,47%,nt,nt,nt,-5%
O=c1c2c3c(sc2nc2n1CCCCC2)CCCC3,-16%,0%,-18%,3%,27µM*,-8%
O=C(O)C(O)c1ccco1 (stereo unspecified),-14%,?,4.8µM*,4%,27µM*,3%
SMILES,VDR inh,Pin1 inh,Tb PFK inh,S-ASM inh,PLK1 PBD block,TDP1 inh
O=[N+]([O-])c1cccc(S(=O)(=O)Nc2nc3ccccc3nc2Nc2cccc(S(=O)(=O)N3CCCCC3)c2)c1,2%,nt,4%,-1%,24µM*,6%
CC[C@H](C)[C@H](NC(=O)[C@H](C)NC(=O)[C@H](Cc1cnc[nH]1)NC(=O)[C@@H]1CCCN1C(=O)CNC(=O)[C@H](CC(C)C)NC(=O)[C@H](CC(C)C)NC(=O)[C@H](Cc1ccc(O)cc1)NC(=O)CNC(=O)[C@H](C)NC(=O)[C@H](CO)NC(=O)[C@H](CC(N)=O)NC(=O)[C@H](CC(C)C)NC(=O)[C@@H](NC(=O)[C@H](Cc1c[nH]c2ccccc12)NC(=O)CN)[C@@H](C)O)C(=O)N[C@@H](CC(=O)O)C(=O)N[C@@H](CC(N)=O)C(=O)N[C@@H](Cc1cnc[nH]1)C(=O)N[C@@H](CCCNC(=N)N)C(=O)N[C@@H](CO)C(=O)N[C@@H](Cc1ccccc1)C(=O)N[C@@H](CO)C(=O)N[C@@H](CC(=O)O)C(=O)N[C@@H](CCCCN)C(=O)N[C@@H](Cc1cnc[nH]1)C(=O)NCC(=O)N[C@@H](CC(C)C)C(=O)N[C@H](C(N)=O)[C@@H](C)O,4%,nt,nt,nt,nt,15%
COc1ccc(NC(=O)CSc2nnc(-c3cccnc3)o2)c(OC)c1,?,-3%,-4%,1%,21µM*,nt
O=C1CN(C(=O)/C=C/c2ccco2)c2ccccc2N1,-11%,-8%,-6%,-1%,-24%,45µM*
Cc1ccc(NC2CCCN(C(=O)c3ccc(F)cc3)C2)cc1C (stereo unspecified),?,5%,0%,-1%,6.7µM*,8%
CC1CC(C)CN(C(=O)COC(=O)/C=C/c2ccco2)C1 (stereo unspecified),-19%,-9%,?,6%,-19%,22µM*
CC1=C(/C=C/C(C)=C/C=C/C(C)=C/C(=O)O)C(C)(C)CCC1,45µM*!,-5%,0%,-2%,?,-8%
CS(=O)(=O)NCCn1ccc2ccccc21,-11%,-3%,-15%,-2%,30µM*,1%
Cn1c(=O)c2c(-c3ccccc3Br)n(C(C)(C)C)cc2n(C)c1=O,-2%,-2%,nt,nt,nt,7%
O=S(=O)(c1ccc2c(c1)OCCO2)N1CCN(S(=O)(=O)c2cc(F)c(Br)cc2F)CC1,nt,0%,nt,nt,nt,0%
c1ccc(CCn2nnc3ccccc32)cc1,-23%,-3%,-4%,2%,21µM*,2%
COc1cc(Cl)c(C)cc1NC(=O)c1cnc(N2CCOCC2)c2ccccc12,-3%,?,nt,nt,nt,0%
COc1ccc(C(=O)CC(=O)c2ccc(C(C)(C)C)cc2)cc1,-16%,-3%,nt,7%,-11%,20µM*
CC1(C)Cc2c(c(-c3ccco3)nc3sc4c(NCCCO)ncnc4c23)CO1,-21%,?,-23%,50%,-16%,-1%
CCC(C(=O)NCCC1=CCCCC1)n1nc(C)c2c(C)n(-c3ccccc3)nc2c1=O (stereo unspecified),?,-8%,2%,1%,27µM*,4%
COc1cccc(C2=Nn3c(nnc3-c3cc(OC)ccc3OC)SC2)c1,nt,1%,nt,nt,nt,11%
CCOc1cc(C=O)cc(Br)c1OCC(N)=O,-11%,?,-1%,1%,-5%,-3%
COC(=O)c1sc2ccccc2c1N,-28%,3%,-9%,i,27µM*,11%
CC(C)(C)NCC(O)COc1c(F)cc(Br)cc1F (stereo unspecified),-6%,4%,-2%,1%,3%,-5%
CCc1ccc(C(=O)c2cn(Cc3ccc(F)cc3)c3cc(OC)c(OC)cc3c2=O)cc1,-6%,25%,nt,nt,nt,3%
O=C1/C(=C\c2cccc([N+](=O)[O-])c2O)SC(=S)N1Cc1ccccc1,?,nt,?,-18%,17µM*,nt
